This is an account of results in PubChem BioAssay (Tox21).

SMILES strings stand for the structures. The source made the active and inactive calls. A call without a number means that no potency is given here. Calls follow the shape of the dose curve; as a rule, active = well fitted curve in the direction sought with a large enough effect in the repeat runs; inconclusive = weak or mixed curves; inactive = flat fitted curve, though single readings scatter.

One experiment in a line: qHTS assay to test for compound auto fluorescence at 590 nm (red) in HepG2 cells (AID 720674). Particulars: HepG2 autofluorescence, red 540/590 nm, 1 h; series mostly up to 91.3 µM; fluorescence, relative to Rose Bengal: at the top concentration. Put shortly: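 Compound auto-fluorescence is scored relative to Rose Bengal sodium, measured at 540/590 nm in live HepG2 cultures after 1 hr compound contact (37 C, 5% CO2).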
(In general: qHTS replaces the single test concentration by a dilution series.)
As for `CC1(C)S[C@@H]2[C@H](NC(=O)[C@H](N)c3ccccc3)C(=O)N2[C@H]1C(=O)O`, the Potency entry is “inactive”.

On to `CN(C)CCOC(C)(c1ccccc1)c1ccccn1` (stereo not drawn), for which the Potency entry was “inactive”.

Consider `COc1ccc(OC(F)(F)F)cc1CN[C@H]1CCCN[C@H]1c1ccccc1`, for which the “fluorescence, relative to Rose Bengal” value is -0.289% (inactive).

With `CCCCCCCCCCCCCCCC[N+](C)(C)Cc1ccccc1`, the Potency entry was “inactive”.

`Cc1cn([C@H]2C=C[C@@H](CO)O2)c(=O)[nH]c1=O`: the Potency result was “inactive”.

As to `Nc1ccc(O)c([N+](=O)[O-])c1`, the “fluorescence, relative to Rose Bengal” value was 0.291% (inactive).

As for `CC(O)(P(=O)(O)O)P(=O)(O)O`, the Potency entry was “inactive”.

Regarding `Cc1cc(C)nc(NS(=O)(=O)c2ccc(N)cc2)n1`, the Potency result is “inactive”.

Take `CN(C)C(=S)SC(=S)N(C)C`: the Potency result is “inactive”.

With `NC1CCCCC1`, the Potency result is “inactive”.

For the compound `Nc1c(N=Nc2ccc(-c3ccc(N=Nc4cc(S(=O)(=O)O)c5ccccc5c4N)cc3)cc2)cc(S(=O)(=O)O)c2ccccc12`, the Potency entry was “inactive”.

Take `CCCCOC(=O)c1ccc(O)cc1`: the Potency entry is “inactive”.

In the case of `CC(C)C(=O)Nc1ccc([N+](=O)[O-])c(C(F)(F)F)c1`, the Potency result is “inactive”.

In the case of `Nc1ccc([N+](=O)[O-])cc1O`, the “fluorescence, relative to Rose Bengal” value was -0.608% (inactive).

As to `Cc1cccc(C)c1`, the Potency result is “inactive”.

On to `CN(C)CCOC(c1ccccc1)c1ccccc1`, for which the Potency result was “inactive”.

With `CN1CCc2cccc3c2[C@H]1Cc1ccc(O)c(O)c1-3`, the Potency result is “inactive”.

For the compound `Nc1c2c(nc3ccccc13)CCCC2`, the Potency entry is “inactive”.

As to `CCCCCCCCCCCC[N+](C)(C)Cc1ccccc1`, the Potency result was “inactive”.

`COc1ccc2c(c1)c(CC(=O)O)c(C)n2C(=O)c1ccc(Cl)cc1`: the Potency result is “inactive”.

For the compound `Oc1ccccc1`, the Potency entry is “inactive”.

Turning to `COc1cccc(O)c1O`, the “fluorescence, relative to Rose Bengal” value is -0.104% [at 95.7 µM] (inactive).

Regarding `Nc1ccc(S(N)(=O)=O)cc1`, the Potency entry is “inactive”.

Turning to `O=C1c2c(O)cccc2Cc2cccc(O)c21`, the Potency entry was “inactive”.

In the case of `CC(=O)Nc1c(I)c(NC(C)=O)c(I)c(C(=O)O)c1I`, the Potency entry was “inactive”.

Take `Cn1c(=O)c2c(ncn2C)n(C)c1=O`: the Potency result was “inactive”.

In the case of `CNNCc1ccc(C(=O)NC(C)C)cc1`, the Potency result was “inactive”.

Take `NC(=O)n1c(O)c(C(=O)c2cccs2)c2cc(Cl)ccc21`: the “fluorescence, relative to Rose Bengal” value is -0.195% [at 46 µM] (inactive).

On to `O=C1O[C@H]([C@@H](O)CO)C(O)=C1O`, for which the Potency entry was “inactive”.

A short description of another experiment: qHTS assay to test for compound auto fluorescence at 535 nm (green) in HepG2 cells (AID 720675). The note with it: green autofluorescence 485/535 nm, 1 h; series mostly up to 91.3 µM; fluorescence, % of fluorescein control: at the top concentration.
With `CC1(C)S[C@@H]2[C@H](NC(=O)[C@H](N)c3ccccc3)C(=O)N2[C@H]1C(=O)O`, the Potency entry was “inactive”.

In the case of `CN(C)CCOC(C)(c1ccccc1)c1ccccn1` (stereo not drawn), the Potency result is “inactive”.

For the compound `COc1ccc(OC(F)(F)F)cc1CN[C@H]1CCCN[C@H]1c1ccccc1`, the “fluorescence, % of fluorescein control” value is -0.0595% (inactive).

Turning to `CCCCCCCCCCCCCCCC[N+](C)(C)Cc1ccccc1`, the Potency result was “inactive”.

On to `Cc1cn([C@H]2C=C[C@@H](CO)O2)c(=O)[nH]c1=O`, for which the Potency entry was “inactive”.

For the compound `Nc1ccc(O)c([N+](=O)[O-])c1`, the “fluorescence, % of fluorescein control” value is -0.296% (inactive).

As for `CC(O)(P(=O)(O)O)P(=O)(O)O`, the Potency entry was “inactive”.

In the case of `Cc1cc(C)nc(NS(=O)(=O)c2ccc(N)cc2)n1`, the Potency result is “inactive”.

Regarding `CN(C)C(=S)SC(=S)N(C)C`, the Potency entry was “inactive”.

Turning to `NC1CCCCC1`, the Potency result is “inactive”.

In the case of `Nc1c(N=Nc2ccc(-c3ccc(N=Nc4cc(S(=O)(=O)O)c5ccccc5c4N)cc3)cc2)cc(S(=O)(=O)O)c2ccccc12`, the Potency entry is “inactive”.

On to `CCCCOC(=O)c1ccc(O)cc1`, for which the Potency result is “inactive”.

As for `CC(C)C(=O)Nc1ccc([N+](=O)[O-])c(C(F)(F)F)c1`, the Potency result is “inactive”.

With `Nc1ccc([N+](=O)[O-])cc1O`, the “fluorescence, % of fluorescein control” value is -0.378% (inactive).

On to `Cc1cccc(C)c1`, for which the Potency result is “inactive”.

With `CN(C)CCOC(c1ccccc1)c1ccccc1`, the Potency entry is “inactive”.

Consider `CN1CCc2cccc3c2[C@H]1Cc1ccc(O)c(O)c1-3`, for which the Potency entry was “inactive”.

For the compound `Nc1c2c(nc3ccccc13)CCCC2`, the Potency entry is “inactive”.

Turning to `CCCCCCCCCCCC[N+](C)(C)Cc1ccccc1`, the Potency entry is “inactive”.

For `COc1ccc2c(c1)c(CC(=O)O)c(C)n2C(=O)c1ccc(Cl)cc1`, the Potency entry is “inactive”.

`Oc1ccccc1`: the Potency entry was “inactive”.

`COc1cccc(O)c1O`: the “fluorescence, % of fluorescein control” value was -0.0249% [at 95.7 µM] (inactive).

In the case of `Nc1ccc(S(N)(=O)=O)cc1`, the Potency entry is “inactive”.

As for `O=C1c2c(O)cccc2Cc2cccc(O)c21`, the Potency entry was “inactive”.

`CC(=O)Nc1c(I)c(NC(C)=O)c(I)c(C(=O)O)c1I`: the Potency result is “inactive”.

On to `Cn1c(=O)c2c(ncn2C)n(C)c1=O`, for which the Potency result is “inactive”.

As to `CNNCc1ccc(C(=O)NC(C)C)cc1`, the Potency entry was “inactive”.

Take `NC(=O)n1c(O)c(C(=O)c2cccs2)c2cc(Cl)ccc21`: the “fluorescence, % of fluorescein control” value was -0.0025% [at 46 µM] (inactive).

Consider `O=C1O[C@H]([C@@H](O)CO)C(O)=C1O`, for which the Potency entry was “inactive”.
